{"source": "PubChem BioAssay AID431", "about": "(Sanford-Burnham Center for Chemical Genomics, 2006)", "note": "Hit rate of the full screen: of about 63,000 compounds, about 1,100 (1.7%) were called active. For the sample, actives were picked, then their nearest neighbours and some compounds at random. Measured potencies and affinities stand elsewhere. Values without a mark were called inactive.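 Rule for the calls: active = compounds whose percent cytotoxicity in the single-dose primary screen, scaled between solvent and toxic-drug controls, exceeds 50; inactive = the rest.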"}
{"test": "cytotoxicity in KRAS-transformed pancreatic duct cells, primary screen, cell-based, fluorescence, HTS (AID 431);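 note: 0% = DMSO solvent wells and 100% = doxorubicin-treated wells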", "conditions": "HPDE-C7K KRASV12 cells, Alamar Blue viability, 48 h; at 10 µM; active compounds read high"}
{"compound": "CC(C)CC(=O)Nc1c2c(nn1-c1ccc(F)cc1)CSC2", "cytotoxicity": "-0.6%"}
{"compound": "CCn1c(COc2ccccc2)nnc1SCC(=O)C(C)(C)C", "cytotoxicity": "16.4%"}
{"compound": "O=c1c(C=NCCCn2ccnc2)c(-c2ccccc2)[nH]n1-c1nc2ccccc2s1", "cytotoxicity": "63.3% (active)"}
{"compound": "CCCCOC(=O)CSC1=C(C#N)C(c2ccc3c(c2)OCO3)CC(=O)N1", "note": "(stereo not drawn)", "cytotoxicity": "21.6%"}
{"compound": "COCCn1c(=N)c(C(=O)NCCc2ccccc2)cc2c(=O)n3cccc(C)c3nc21", "cytotoxicity": "-1.7%"}
{"compound": "N#Cc1cc(Oc2cccc3cccnc23)c(-n2nnc3ccccc32)cc1C#N", "cytotoxicity": "74.9% (active)"}
{"compound": "COc1ccc(CCNc2ncnc3[nH]ncc23)cc1OC", "cytotoxicity": "-5.5%"}
{"compound": "Cc1sc2nc(SCC(=O)c3cc(C)n(CC4CCCO4)c3C)n(C(C)C)c(=O)c2c1C", "note": "(stereo not drawn)", "cytotoxicity": "22.2%"}
{"compound": "O=c1oc(-c2cc3ccccc3o2)nc2sc3c(c12)CCCC3", "cytotoxicity": "57.9% (active)"}
{"compound": "COc1ccc(NC(=O)CC2C(=O)N(c3ccc(OC)cc3)C(=O)N2CCN2CCN(C)CC2)cc1", "note": "(stereo not drawn)", "cytotoxicity": "-7.8%"}
{"compound": "COc1ccc(CC(C)N2CCN(c3ccccc3OC)CC2)cc1OC", "note": "(stereo not drawn)", "cytotoxicity": "8.7%"}
{"compound": "CC(=O)O[C@H]1C(=O)[C@]2(C)[C@H]([C@H](OC(=O)c3ccccc3)[C@]3(O)C[C@H](OC(=O)[C@H](O)[C@@H](NC(=O)c4ccccc4)c4ccccc4)C(C)=C1C3(C)C)[C@]1(OC(C)=O)CO[C@@H]1C[C@@H]2O", "cytotoxicity": "67.2% (active)"}
{"compound": "O=C(c1cccc(COc2ccc(Cl)cc2Cl)c1)N1CCN(c2ccccn2)CC1", "cytotoxicity": "99% (active)"}
{"compound": "CCOC(=O)C1C2C=CC3(CN(Cc4cccs4)C(=O)C13)O2", "note": "(stereo not drawn)", "cytotoxicity": "4.9%"}
{"compound": "COc1cc(C(=O)Nc2ccc(S(=O)(=O)N3CCCCC3C)cc2)cc(OC)c1OC", "note": "(stereo not drawn)", "cytotoxicity": "0.7%"}
{"compound": "O=S(=O)(Nc1ccc2c(c1)OCCO2)c1cccc2cccnc12", "cytotoxicity": "4.7%"}
{"compound": "CCOC(=O)c1c(C)[nH]c(C(=O)OC/C(O)=C(\\C#N)c2nc3ccccc3[nH]2)c1C", "cytotoxicity": "81.8% (active)"}
{"compound": "COc1ccccc1OCc1nnc(SCC(=O)Nc2ccc(C)cc2)n1C", "cytotoxicity": "-9.9%"}
{"compound": "CCOC(=O)CSc1nc2ccsc2c(=O)n1C1CCN(C(=O)OCC)CC1", "cytotoxicity": "8%"}
{"compound": "CN1CCN(c2nc(-c3cccs3)cc(C(F)(F)F)n2)CC1", "cytotoxicity": "3.2%"}
{"compound": "N#Cc1nc(Cc2ccccc2)oc1NCc1cccnc1", "cytotoxicity": "-11.2%"}
{"compound": "CCN=C(Nc1ccc2c(c1)OCO2)SC1CC(=O)N(c2ccccc2F)C1=O", "note": "(stereo not drawn)", "cytotoxicity": "-6%"}
{"compound": "Cc1ccc(-c2cc(-c3ccccc3Cl)[nH]n2)c(O)c1", "cytotoxicity": "59.5% (active)"}
{"compound": "Cc1cccc(-n2c(CNC(=O)c3ccc(S(=O)(=O)N4CCCC4)cc3)n[nH]c2=S)c1", "cytotoxicity": "-12%"}
{"compound": "Clc1ccc(SCCn2ccnc2)cc1", "cytotoxicity": "-7.6%"}
{"compound": "c1ccc(-c2oc3ncnc(NCCN4CCOCC4)c3c2-c2ccccc2)cc1", "cytotoxicity": "42%"}
{"compound": "O=c1c2c3c(sc2ncn1/N=C/c1ccco1)CCCC3", "cytotoxicity": "1.1%"}
{"compound": "O=C(Cc1cc(=O)[nH]c(=O)[nH]1)N1CCN(C(=O)c2ccco2)CC1", "cytotoxicity": "7.1%"}
{"compound": "CCCCc1ccc(NC(=O)COCC)cc1", "cytotoxicity": "-2.8%"}
{"compound": "CCOC(=O)CSC1=C(C#N)C(c2ccco2)C(C(=O)OCc2ccccc2)=C(C)N1", "note": "(stereo not drawn)", "cytotoxicity": "61% (active)"}
{"compound": "C=C(C)COc1ccc(-c2nc(N)ncc2Oc2ccccc2OCC)c(O)c1", "cytotoxicity": "18.1%"}
{"compound": "CCc1nc(SCC(=O)Nc2cc(C)on2)n[nH]1", "cytotoxicity": "-9.6%"}
{"compound": "Cn1c(SCc2cc(=O)n3cc(Br)ccc3n2)nnc1C1COc2ccccc2O1", "note": "(stereo not drawn)", "cytotoxicity": "-2.9%"}
{"compound": "O=C(OC1CCCCC1)c1ccc(NC(=O)c2ccco2)cc1", "cytotoxicity": "74.9% (active)"}
{"compound": "COc1ccc(NC(=O)CSc2nnc(-c3ccncc3)n2CC2CCCO2)c(OC)c1", "note": "(stereo not drawn)", "cytotoxicity": "-18.3%"}
{"compound": "Cn1nnnc1Sc1nc(-c2cccnc2)nc2ccccc12", "cytotoxicity": "109% (active)"}
{"compound": "COc1ccc(C2=NOC(C(=O)NCc3ccc(F)cc3)C2)cc1", "note": "(stereo not drawn)", "cytotoxicity": "43%"}
{"compound": "NS(=O)(=O)c1ccc(Nc2nc(-c3ccc(O)cc3)cs2)cc1", "cytotoxicity": "32.7%"}
{"compound": "CCCCN(CC)S(=O)(=O)N1CCC(C(=O)NCc2ccc(F)cc2)CC1", "cytotoxicity": "-8.2%"}
{"compound": "COc1ccc(CNc2nc3c(c(=O)n(Cc4ccc(Cl)cc4)c(=O)n3C)n2C)cc1", "cytotoxicity": "32.7%"}
{"compound": "CC(C)(C)C(=O)Cn1c(NCCCO)nc2ccccc21", "cytotoxicity": "-18.5%"}
{"compound": "COc1ccc(N=c2oc3cc(O)ccc3cc2C(=O)NCC2CCCO2)c(OC)c1", "note": "(stereo not drawn)", "cytotoxicity": "53.8% (active)"}
{"compound": "COC(=O)c1ccc(C)c(NS(=O)(=O)c2ccc3c(c2)OCCO3)c1", "cytotoxicity": "59.3% (active)"}
{"compound": "Cc1cccc(NC(=O)CSc2n[nH]c(-c3ccncc3)n2)c1", "cytotoxicity": "-6.1%"}
{"compound": "CCC(C)NC(=O)c1c(N)n(/N=C/c2cccnc2)c2nc3ccccc3nc12", "note": "(stereo not drawn)", "cytotoxicity": "51.8% (active)"}
{"compound": "COC(=O)CSC1=C(C#N)C(c2ccccc2)CC(=O)N1", "note": "(stereo not drawn)", "cytotoxicity": "-15.7%"}
{"compound": "COc1ccc(/C=N/n2cc(-c3ccc(OC)cc3)nc2N)cc1", "cytotoxicity": "3.7%"}
{"compound": "O=c1[nH]c(NCCO)nc2c1C1(CCCCC1)Cc1ccccc1-2", "cytotoxicity": "17.6%"}
{"compound": "CCOC(=O)c1c(NC(=O)c2ccco2)sc2c1CCCCC2", "cytotoxicity": "11.4%"}
{"compound": "C=CCOn1c(=O)c(=O)n(OCc2ccccc2)c2ccccc21", "cytotoxicity": "-23.8%"}
{"compound": "c1ccc(-c2cc(-c3nc(-c4ccccn4)no3)c3ccccc3n2)cc1", "cytotoxicity": "60.7% (active)"}
{"compound": "CCc1nc(Nc2ccc(N3CCN(C(C)=O)CC3)cc2)c2oc3ccccc3c2n1", "cytotoxicity": "52.7% (active)"}
{"compound": "O=S(=O)(Nc1nc2ccccc2nc1NCc1ccco1)c1ccc(Cl)cc1", "cytotoxicity": "20.9%"}
{"compound": "CC1(C)Cc2c(c(N3CCOCC3)nc3sc(C(=O)N4CCCCC4)c(N)c23)CO1", "cytotoxicity": "-5.9%"}
{"compound": "CN(Cc1ccco1)C(=O)Cn1c(=O)oc2cc(S(=O)(=O)NCc3ccccc3)ccc21", "cytotoxicity": "13.3%"}
{"compound": "COC(=O)c1c(C(=O)OC)c2n(c1C)Cc1ccccc1C2", "cytotoxicity": "3%"}
{"compound": "Cc1ccc(S(=O)(=O)Cc2ccc(C(=O)N3CCN(c4cc(C)ccc4C)CC3)o2)cc1", "cytotoxicity": "20.6%"}
{"compound": "CC(C)N(C(=O)CSc1nnnn1C1CCCC1)C(C)C", "cytotoxicity": "-9.6%"}
{"compound": "CCOc1cc(C(=O)N(C)c2ccccc2)cc(OCC)c1OCC", "cytotoxicity": "4.9%"}
{"compound": "N#Cc1c(NC(=O)CCN2C(=O)c3ccccc3C2=O)oc(-c2ccccc2)c1-c1ccccc1", "cytotoxicity": "2.4%"}
{"compound": "COc1ccc(OC)c(NC(=O)CN(c2ccc(C)cc2)S(=O)(=O)c2c(C)noc2C)c1", "cytotoxicity": "1.7%"}
{"compound": "COc1ccc(OC)c(NC(=O)c2cc(-c3cc(Cl)ccc3O)n[nH]2)c1", "cytotoxicity": "1.7%"}
{"compound": "CCOc1ccc2[nH]c(=O)c(CN(Cc3ccco3)C(=O)c3ccc(Br)cc3)cc2c1", "cytotoxicity": "21.8%"}
{"compound": "Cc1cc(C)c(NC(=O)CN2CCN3CCCC3C2)c(C)c1", "note": "(stereo not drawn)", "cytotoxicity": "2.9%"}
{"compound": "COc1ccc(Br)cc1C(=O)Nc1cccc(NC(=O)c2ccco2)c1", "cytotoxicity": "0.2%"}
{"compound": "CCOC(=O)c1c(NC(C)=O)no[n+]1[O-]", "cytotoxicity": "-10.4%"}
{"compound": "COc1ccc(N(C(=O)c2cccc(OC)c2OC)C2C=CS(=O)(=O)C2)cc1", "note": "(stereo not drawn)", "cytotoxicity": "-2.9%"}
{"compound": "CCCCOc1ncnc2c1[nH]c1ccc(F)cc12", "cytotoxicity": "5%"}
{"compound": "Cc1cccc(C)c1-n1nnnc1S(=O)(=O)Cc1ccccc1Cl", "cytotoxicity": "-1.5%"}
{"compound": "COc1ccc(-n2c3c(cc(C(=O)Nc4ccc5c(c4)C(=O)NC5=O)c2=O)C(=O)CCC3)cc1", "cytotoxicity": "61.2% (active)"}
{"compound": "CCOC(=O)c1ccc(-n2c(N)c(C(=O)NCc3ccco3)sc2=S)cc1", "cytotoxicity": "10.8%"}
{"compound": "N=c1n(Cc2ccccc2)c2ccccc2n1CC(O)COc1ccccc1", "note": "(stereo not drawn)", "cytotoxicity": "53% (active)"}
{"compound": "COc1ccc(-n2nnc3c(SCc4ccccc4)ncnc32)cc1", "cytotoxicity": "2.7%"}
{"compound": "Clc1ccc2[nH]c3c(NCC4CCCO4)ncnc3c2c1", "note": "(stereo not drawn)", "cytotoxicity": "57.6% (active)"}
{"compound": "COc1ccc(-c2n[nH]c(C)c2-c2ccc(Cl)cc2)c(O)c1OC", "cytotoxicity": "-14.6%"}
{"compound": "CC1CCCCC1NC(=O)Cn1[nH]c(=O)c2ccccc2c1=O", "note": "(stereo not drawn)", "cytotoxicity": "0.5%"}
{"compound": "CC(=O)NCCSC(=O)c1ccc(F)cc1", "cytotoxicity": "-2.7%"}
{"compound": "c1ccc(CSc2nnc(-c3cccs3)n2Cc2ccco2)cc1", "cytotoxicity": "-21.5%"}
{"compound": "CCCNC(=O)c1ccccc1NS(=O)(=O)c1ccc2c(c1)OCCO2", "cytotoxicity": "28.6%"}
{"compound": "O=C(c1ccccc1)c1nnc(-c2ccncc2)o1", "cytotoxicity": "-7.9%"}
{"compound": "C=CCn1c(C)cc(C(=O)CSc2nnc(Cc3ccccc3)o2)c1C", "cytotoxicity": "-7.3%"}
{"compound": "CCCC(=O)Nc1nnc(-c2ccc(Cl)s2)o1", "cytotoxicity": "-1.5%"}
{"compound": "C=CCn1c(NC(=O)c2ccccc2Cl)c(C#N)c2nc3ccccc3nc21", "cytotoxicity": "7.7%"}
{"compound": "O=C(NC1CCCCC1)c1ccc(S(=O)(=O)NCc2ccco2)cc1", "cytotoxicity": "-0.5%"}
{"compound": "C=CS(=O)(=O)c1ccc(Oc2ccc(S(=O)(=O)C=C)cc2)cc1", "cytotoxicity": "94.8% (active)"}
{"compound": "CCCc1nc(-c2cc3ccc(C)cc3[nH]c2=O)no1", "cytotoxicity": "6.3%"}
{"compound": "CCC(=O)NCCC(c1ccco1)c1ccccc1OC", "note": "(stereo not drawn)", "cytotoxicity": "-5.9%"}
{"compound": "COc1cccc(-n2ccnc2SCC(=O)Nc2nccs2)c1", "cytotoxicity": "-7.9%"}
{"compound": "c1ccc(-c2nc(NCC3CCCO3)c3ccccc3n2)nc1", "note": "(stereo not drawn)", "cytotoxicity": "9.5%"}
{"compound": "CCOc1cccc(-c2nnc3sc(COc4ccc(Cl)cc4)nn23)c1", "cytotoxicity": "24.5%"}
{"compound": "CC(C)Oc1ccc(NC(=O)Oc2ccccc2)cc1", "cytotoxicity": "3.4%"}
{"compound": "Cc1cccc(C(=O)NC2CC3CCCC(C2)N3C(=O)NC2CCCCC2)c1", "note": "(stereo not drawn)", "cytotoxicity": "-1.9%"}
{"compound": "O=C(NCC1CCCO1)C1CCN(C(=O)c2ccc(Cl)cc2)CC1", "note": "(stereo not drawn)", "cytotoxicity": "-4.1%"}
